# Experimental data taken from PubChem BioAssay (NCATS).
# Where “and” joins values, the source holds several entries; their conditions need not be identical. Equal entries are not always repeated. Records with an inconclusive call do not appear. Where a call stands in place of a potency, no number is given. A number with no mark means an inactive call. Calls of active or inactive are those of the source. Calls follow the shape of the dose curve; as a rule, active = well fitted curve in the direction sought with a large enough effect; inconclusive = small, poorly fitted or top-dose-only effect, or another doubt; inactive = no such curve, though single readings can be large; an effect the other way counts as inactive or inconclusive.
# Assays:
# [1] = system: Zika virus NS2B-NS3 protease; test: Primary screen GU AMC qHTS for Zika virus inhibitors (AID 1347154); also: nearly all actives have a fitted effect of over 70% in size; also: potency is read from the fitted curve at half-maximal effect
# Outline: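 Fluorogenic AMC-substrate cleavage by noncovalent NS2B-NS3 protease complex (25 nM, pH 8.0 Tris buffer with Tween 20) followed for 15 minutes at room temperature (~20% conversion). Percent inhibition from ex340/em450 signal change, fitted by 4-parameter Hill equation.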
# [2] = system: Zika virus NS2B-NS3 protease (unlinked); test: Optimization of GU AMC qHTS for Zika virus inhibitors: Unlinked NS2B-NS3 protease assay (AID 1347151); also: nearly all actives have a fitted effect of over 80% in size
# Outline: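 Unlinked protease (25 nM final); buffer 10 mM Tris-HCl pH 8.0 + 0.01% Tween 20; AMC substrate; 15 min RT, dark; Δfluorescence normalized to no-inhibitor/no-enzyme controls; 4-parameter Hill fit.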
# [3] = system: Zika virus NS2B-NS3 protease (linked construct); test: Confirmatory screen NINDS AMC qHTS for Zika virus inhibitors (AID 1347152); also: potency is read from the fitted curve at half-maximal effect; nearly all actives have a fitted effect of over 70% in size
# Outline: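 Enzyme (1 nM, linked construct) was preincubated with compound for 15 minutes at room temperature in 10 mM Tris-HCl pH 8.0 with 0.01% Tween 20. Bz-Nle-Lys-Arg-Arg-AMC was then added to 10 microM, and AMC fluorescence was recorded immediately and after 15 minutes.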
# [4] = system: Zika virus NS2B-NS3 protease (unlinked complex); test: Confirmatory screen GU AMC qHTS for Zika virus inhibitors (AID 1347153); also: nearly all actives have a fitted effect of over 70% in size
# Outline: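 Noncovalent NS2B hydrophilic domain/NS3 protease complex (25 nM) in 10 mM Tris-HCl pH 8.0, 0.01% Tween 20 was preincubated 15 min at room temperature with compounds. Then 10 µM AMC substrate (Km 18.3 µM) was added; fluorescence was read over 15 min and fitted to a 4-parameter Hill equation.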
# [5] = Confirmatory screen NINDS Rhodamine qHTS for Zika virus inhibitors (AID 1347161);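 also: purified Zika NS2B-NS3 protease with linked NS2B cofactor domain and Rhodamine110 peptide substrate; nearly all actives have a fitted effect of over 60% in size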
# Outline: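 qHTS dose-response: 25 nM linked protease, pH 8.0 Tris/Tween buffer, cpd titration, 15 min RT preinc, 1.5 microM Rhod110 peptide, 15 min reaction (~15% conversion), Ex480/Em540; 4-parameter Hill fit.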
# [6] = Vero cells viability qHTS for Zika virus inhibitors (AID 1347167)
# Outline: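 Luminescent ATP readout (CellTiter Glo) after 30 min at 37 degrees C gives viability; cells in DMEM + 4% FBS were treated 24 to 48 hours with compound, following overnight attachment.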
# [7] = Tertiary RLuc qRT-PCR qHTS assay for Zika virus inhibitors (AID 1347169); also: top concentration of the series differs between compounds; nearly all actives have a fitted effect of over 55% in size
# Outline: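 Vero, 1,000 cells/well, o/n 37 C; cpd pinned in DMSO; ZIKV-RLuc Cambodian, MOI 1-2, 48-72 h 37 C; live-cell RLuc substrate, lum read at 1-1.5 h.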
# [8] = qHTS to identify inhibitors of the type 1 interferon - major histocompatibility complex class I in skeletal muscle: primary screen against the NCATS Pharmaceutical Collection (AID 1347407);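 also: luminescence of HiBiT knocked into endogenous HLA-B as interferon-induced MHC class I level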
# Outline: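 Luminescence from HiBiT-tagged endogenous HLA-B*08:01 served as the read-out of IFN-beta-induced MHC class I in CRISPR-engineered C25cl48 myoblasts. Cells received 4 ng/ml IFN-beta plus compound (high final 46 uM, […]) for 24 h.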
# [9] = qHTS of pediatric cancer cell lines to identify multiple opportunities for drug repurposing: Confirmatory screen for Saos-2 cells (AID 1347127); also: nearly all actives have a fitted effect of over 60% in size; also: potency is read from the fitted curve at half-maximal effect
# Outline: (§1)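 Cells (500-1,000/well) rested 5 h, then received compounds for 48 h; metabolically active cells were measured by CellTiter-Glo luminescence. Final concentrations spanned up to 46 µM (MIPE, 11-point) or 0.59 nM-46 µM (NPC, 8-point) in primary screens, 11-point in follow-ups.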
# [10] = qHTS of pediatric cancer cell lines to identify multiple opportunities for drug repurposing: Confirmatory screen for OHS-50 cells (AID 1347128);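 also: potency is read from the fitted curve at half-maximal effect; compound exposure lasted 48 h at 37 degrees C; nearly all actives have a fitted effect of over 55% in size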
# Outline: as §1
# [11] = system: Zika virus NS2B-NS3 protease (unlinked complex); test: Primary screen GU Rhodamine qHTS for Zika virus inhibitors: Unlinked NS2B-NS3 protease assay (AID 1347159); also: nearly all actives have a fitted effect of over 60% in size
# Outline: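 Buffer 10 mM Tris-HCl pH 8.0, 0.01% Tween 20. Unlinked protease 25 nM; compound preincubation 15 min, RT, protected from light. Substrate Rhod110, 1.5 microM; ~15% conversion in 15 min.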
# [12] = qHTS of pediatric cancer cell lines to identify multiple opportunities for drug repurposing: Confirmatory screen for Rh30 cells (AID 1347126); also: nearly all actives have a fitted effect of over 55% in size
# Outline: as §1
# [13] = qHTS of pediatric cancer cell lines to identify multiple opportunities for drug repurposing: Confirmatory screen for SK-N-SH cells (AID 1347129);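 also: potency is read from the fitted curve at half-maximal effect; cells exposed to compound for 48 h before viability read; nearly all actives have a fitted effect of over 60% in size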
# Outline: as §1
# [14] = molecular target: N-terminal Xaa-Pro-Lys N-methyltransferase 1 (Homo sapiens) (UniProt Q9BV86); test: qHTS Assay for Inhibitors of N-terminal methyltransferase 1 (NTMT1): LOPAC validation of the NTMT1 SAHH-coupled ThioGlo3 Assay (AID 1347143);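 also: SAH from peptide methylation measured as thiol fluorescence via SAHH coupling and ThioGlo3; nearly all actives have a fitted effect of over 70% in size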
# Outline: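 NTMT1 125nM + cpds (various conc.), 1 min RT; add SAM 100uM/SAHH 10uM/ThioGlo3 15uM (addition mix). SAHH-coupled thiol detection, Ex340/Em450, t0 and 30 min RT; signal normalized to background. LOPAC 1280-cpd pilot.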
# [15] = molecular target: Lysine-specific demethylase 5B (Homo sapiens) (UniProt Q9UGL1); test: Optimization screen for KDM5B Histone Demethylases FDH coupled qHTS against the LOPAC library (AID 1347166); conditions: KDM5B demethylation, FDH-coupled NADH fluorescence (FDH is formaldehyde dehydrogenase); at 57.5 µM (top of the series)
# Outline: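 KDM5BDeltaAP (200nM final) in 50mM HEPES pH 7.5, 0.01% Tween-20 was preincubated with compound for 10 min at room temperature. A substrate mix of 12.5uM H3K4Me3, 25uM a-ketoglutarate, ascorbate, Fe2+, NAD+ and formaldehyde dehydrogenase was then added. NADH fluorescence (340/450 nm) was read initially and after 30 min.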
# [16] = Confirmatory screen GU Rhodamine qHTS for Zika virus inhibitors qHTS (AID 1347157); also: nearly all actives have a fitted effect of over 70% in size
# Outline: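 Percent inhibition came from the 15-min rise in Rhodamine110 fluorescence (1.5 microM substrate, ~15% conversion), normalized to no-inhibitor and no-enzyme wells and Hill-fitted. Unlinked protease, 25 nM, pH 8.0 Tris buffer; compounds up to 114 microM, 15-min preincubation.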
# Sequence of Lysine-specific demethylase 5B (Homo sapiens) (Q9UGL1 whole entry, looked up): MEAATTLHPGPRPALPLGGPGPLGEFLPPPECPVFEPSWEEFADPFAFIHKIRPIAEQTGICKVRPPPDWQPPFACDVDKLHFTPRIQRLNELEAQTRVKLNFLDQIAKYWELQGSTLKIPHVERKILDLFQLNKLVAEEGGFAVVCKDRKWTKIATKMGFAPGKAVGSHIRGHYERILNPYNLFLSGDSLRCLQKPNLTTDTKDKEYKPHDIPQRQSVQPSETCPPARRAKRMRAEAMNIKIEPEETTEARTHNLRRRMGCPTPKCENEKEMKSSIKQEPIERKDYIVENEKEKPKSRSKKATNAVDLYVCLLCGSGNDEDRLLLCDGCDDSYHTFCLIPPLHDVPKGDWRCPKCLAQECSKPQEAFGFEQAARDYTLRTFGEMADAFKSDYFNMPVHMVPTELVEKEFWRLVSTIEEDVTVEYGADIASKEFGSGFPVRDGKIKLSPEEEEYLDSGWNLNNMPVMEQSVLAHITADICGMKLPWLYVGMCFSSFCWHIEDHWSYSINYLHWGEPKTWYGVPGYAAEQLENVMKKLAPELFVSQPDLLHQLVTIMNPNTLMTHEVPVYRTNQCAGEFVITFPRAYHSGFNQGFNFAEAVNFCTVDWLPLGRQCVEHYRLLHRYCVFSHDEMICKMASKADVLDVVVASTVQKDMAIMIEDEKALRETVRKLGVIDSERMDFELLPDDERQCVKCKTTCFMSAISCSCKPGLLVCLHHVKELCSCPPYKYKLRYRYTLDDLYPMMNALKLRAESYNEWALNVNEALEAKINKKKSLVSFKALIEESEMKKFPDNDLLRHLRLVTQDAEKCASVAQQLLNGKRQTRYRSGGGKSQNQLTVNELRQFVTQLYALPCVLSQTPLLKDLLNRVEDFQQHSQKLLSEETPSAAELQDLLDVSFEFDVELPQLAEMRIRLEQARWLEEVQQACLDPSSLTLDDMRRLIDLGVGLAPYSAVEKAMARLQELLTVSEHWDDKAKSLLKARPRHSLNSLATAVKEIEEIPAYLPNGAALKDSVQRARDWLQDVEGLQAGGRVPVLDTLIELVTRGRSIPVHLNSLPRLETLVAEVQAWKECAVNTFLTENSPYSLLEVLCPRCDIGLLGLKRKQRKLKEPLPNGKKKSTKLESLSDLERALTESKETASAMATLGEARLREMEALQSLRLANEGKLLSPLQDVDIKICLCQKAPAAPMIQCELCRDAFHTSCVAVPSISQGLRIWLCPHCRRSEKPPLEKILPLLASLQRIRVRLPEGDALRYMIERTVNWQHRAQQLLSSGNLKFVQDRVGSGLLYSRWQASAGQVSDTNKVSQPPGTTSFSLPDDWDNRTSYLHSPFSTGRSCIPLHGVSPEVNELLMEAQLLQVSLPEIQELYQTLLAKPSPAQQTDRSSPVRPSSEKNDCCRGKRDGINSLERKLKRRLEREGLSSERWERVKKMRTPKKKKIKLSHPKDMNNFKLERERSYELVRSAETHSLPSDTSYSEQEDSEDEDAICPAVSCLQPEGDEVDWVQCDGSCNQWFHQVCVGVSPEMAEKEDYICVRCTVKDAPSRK
# Sequence of N-terminal Xaa-Pro-Lys N-methyltransferase 1 (Homo sapiens) (Q9BV86 whole entry, looked up): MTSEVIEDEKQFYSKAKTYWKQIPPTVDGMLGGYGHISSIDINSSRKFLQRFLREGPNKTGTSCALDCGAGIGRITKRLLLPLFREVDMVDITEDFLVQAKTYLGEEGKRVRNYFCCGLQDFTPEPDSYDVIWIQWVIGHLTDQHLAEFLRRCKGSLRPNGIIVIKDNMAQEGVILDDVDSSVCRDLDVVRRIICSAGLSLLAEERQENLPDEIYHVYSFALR
compound,measurement,setting,value
Cc1c(-c2ccc(O)cc2)n(Cc2ccc(OCCN3CCCCCC3)cc2)c2ccc(O)cc12,Potency,[1],inactive
Cc1ccc(S(=O)(=O)N[C@@H](Cc2ccccc2)C(=O)CCl)cc1,Potency,[2],inactive
same,Potency,[1],inactive
CNC1CCCN(c2c(F)cc3c(=O)c(C(=O)O)cn(C4CC4)c3c2OC)C1 (stereo not given),Potency,[3],27.1 µM (active)
same,Potency,[4],inactive
same,Potency,[1],25.6 µM (active)
same,Potency,[5],inactive
same,Potency,[6],inactive
same,Potency,[7],inactive
same,Potency,[8],inactive
Clc1ccccc1CN1CCc2sccc2C1,Potency,[1],inactive
Cc1cccc(Nc2ccncc2S(=O)(=O)NC(=O)NC(C)C)c1,Potency,[1],inactive
Nc1nc(F)nc2c1ncn2[C@@H]1O[C@H](CO)[C@@H](O)[C@@H]1O,Potency,[9],928 nM (active) and 1.17 µM (active)
same,Potency,[10],0.414 µM (active)
same,Potency,[1],inactive
same,Potency,[11],inactive
same,Potency,[8],inactive
CN1CCCC(n2nc(Cc3ccc(Cl)cc3)c3ccccc3c2=O)CC1 (stereo not given),Potency,[12],inactive
same,Potency,[9],inactive
same,Potency,[13],20.9 µM (active)
same,Potency,[1],inactive
same,Potency,[8],inactive
CCCCS(=N)(=O)CCC(N)C(=O)O (stereo not given),Potency,[14],inactive
same,Potency,[2],inactive
same,Potency,[1],inactive
same,"activity, negative = inhibition",[15],-3.95%
O=S(=O)(c1cccc2cnccc12)N1CCCNCC1,Potency,[1],inactive
CN(C)CCc1c[nH]c2ccc(CS(=O)(=O)N3CCCC3)cc12,Potency,[1],inactive
same,Potency,[8],inactive
Cc1nnc(C(=O)NC(C)(C)c2nc(C(=O)NCc3ccc(F)cc3)c(O)c(=O)n2C)o1,Potency,[1],inactive
same,Potency,[11],inactive
same,Potency,[8],inactive
CC1(C)[C@H](C(=O)O)N2C(=O)C[C@H]2S1(=O)=O,Potency,[1],inactive
same,Potency,[11],inactive
same,Potency,[8],inactive
C[C@]12C=CC(=O)C=C1CC[C@@H]1[C@@H]2C(=O)C[C@@]2(C)[C@H]1CC[C@]2(O)C(=O)CO,Potency,[1],inactive
same,Potency,[8],inactive
O=C(O)c1cc(=O)[nH]c(=O)[nH]1,Potency,[1],inactive
same,Potency,[8],inactive
CC(C)Cn1cnc2c(N)nc3ccccc3c21,Potency,[1],inactive
same,Potency,[8],inactive
CC[C@H](C)C(=O)O[C@H]1C[C@@H](C)C=C2C=C[C@H](C)[C@H](CC[C@@H]3C[C@@H](O)CC(=O)O3)[C@H]21,Potency,[1],inactive
same,Potency,[11],inactive
same,Potency,[8],inactive
CC(=O)[C@H]1CC[C@H]2[C@@H]3CC=C4C[C@@H](O)CC[C@]4(C)[C@H]3CC[C@]12C,Potency,[1],inactive
same,Potency,[8],inactive
COc1ncnc(NS(=O)(=O)c2ccc(N)cc2)c1OC,Potency,[1],inactive
same,Potency,[8],inactive
NNC(=O)c1ccncc1,Potency,[1],inactive
same,Potency,[8],inactive
CC1=NN(c2ccccc2)C(=O)C1,Potency,[1],inactive
same,Potency,[8],inactive
OC(Cn1cncn1)(Cn1cncn1)c1ccc(F)cc1F,Potency,[1],inactive
same,Potency,[8],inactive
Cc1oc(=O)oc1CN1CCN(c2cc3c(cc2F)c(=O)c(C(=O)O)c2n3C(C)S2)CC1 (stereo not given),Potency,[1],inactive
same,Potency,[8],inactive
Cn1c(=O)c2c(ncn2CC(O)CO)n(C)c1=O (stereo not given),Potency,[1],inactive
same,Potency,[8],inactive
CCOCC(O)COc1ccc(NC(=O)CC[S+](C)C)cc1 (stereo not given),Potency,[1],inactive
same,Potency,[8],inactive
CC(C)(Sc1cc(C(C)(C)C)c(O)c(C(C)(C)C)c1)Sc1cc(C(C)(C)C)c(O)c(C(C)(C)C)c1,Potency,[1],inactive
same,outcome,[16],inactive
same,Potency,[5],inactive
same,"activity change, negative = inhibition",[7],-19.1% [at 0.566 µM]
same,Potency,[8],inactive
O=P(O)(O)C(O)(Cc1cccnc1)P(=O)(O)O,Potency,[1],inactive
same,Potency,[8],inactive
COc1cc2ncnc(Nc3cccc(Cl)c3)c2cc1OC,Potency,[1],inactive
same,Potency,[11],inactive
C[C@@H]1CN(c2c(F)c(N)c3c(=O)c(C(=O)O)cn(C4CC4)c3c2F)C[C@H](C)N1,Potency,[1],inactive
same,Potency,[8],inactive
O=C(N[C@H](CO)[C@H](O)c1ccc([N+](=O)[O-])cc1)C(Cl)Cl,Potency,[1],inactive
same,Potency,[8],inactive
COc1cc(NS(=O)(=O)c2ccc(N)cc2)nc(OC)n1,Potency,[1],inactive
same,Potency,[8],inactive
CC(C)C1CCC(C(=O)N[C@H](Cc2ccccc2)C(=O)O)CC1 (stereo not given in full),Potency,[1],inactive
same,Potency,[8],inactive
NS(=O)(=O)c1cc2c(cc1Cl)NC(C(Cl)Cl)NS2(=O)=O (stereo not given),Potency,[1],inactive
same,Potency,[8],inactive
CN(CCOc1ccc(CC2SC(=O)NC2=O)cc1)c1ccccn1 (stereo not given),Potency,[1],inactive
same,Potency,[8],inactive
NC(N)=NC(N)=NCCc1ccccc1,Potency,[1],inactive
same,Potency,[8],inactive
CN(C)CCc1c[nH]c2ccc(C[C@H]3COC(=O)N3)cc12,Potency,[1],inactive
same,Potency,[11],inactive
same,Potency,[8],inactive
CC(C)OC(=O)C(C(=O)OC(C)C)=C1SC=CS1,Potency,[1],inactive
same,Potency,[8],inactive
O=C(O)c1cccnc1,Potency,[1],inactive
Cc1onc(-c2ccccc2Cl)c1C(=O)N[C@@H]1C(=O)N2[C@@H]1SC(C)(C)[C@@H]2C(=O)O,Potency,[1],inactive
same,Potency,[11],inactive
same,Potency,[8],inactive
COc1ccccc1OCC(O)COC(N)=O (stereo not given),Potency,[1],inactive
same,Potency,[8],inactive
C1CCC(C(CC2CCCCN2)C2CCCCC2)CC1 (stereo not given),Potency,[1],inactive
